Measurements: PubChem BioAssay
The source made the active and inactive calls. Unless noted, no rule for the calls is given here.

Columns and labels:
[1] = HepG2 liver cancer cell viability effects, profiling panel, resazurin fluorescence, 24 h, PK04 Diversity Set (AID 1172); details: higher = more signal; also: test concentration not given here
[2] = basal S. cerevisiae growth modulation, no modifier, primary screen, OD600, strain BY4716, 24 h, basal condition (AID 1173); details: OD600, 24 h, higher = more signal, called active from +8 up or from −8 down
[3] = MM1S myeloma cell viability, profiling panel, resazurin fluorescence, basal, 24 h, PK04 Diversity Set (AID 1174); details: higher = more signal, called active from +8 up or from −8 down;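 also: MM1S multiple myeloma cell line; test concentration not given here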
[4] = target: Dihydroorotate dehydrogenase (quinone), mitochondrial (Plasmodium falciparum (isolate 3D7)) (UniProt Q08210); assay: PfDHODH enzyme inhibitors, primary screen, biochemical, C-terminal His tag, absorbance 600 nm (AID 1175); details: DCIP absorbance 600 nm, higher = more signal, called active from +8 up or from −8 down;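 also: recombinant parasite enzyme with a five histidine tag at its C terminus; test concentration not given here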
Sequence of Dihydroorotate dehydrogenase (quinone), mitochondrial (Plasmodium falciparum (isolate 3D7)) (Q08210 whole entry, looked up): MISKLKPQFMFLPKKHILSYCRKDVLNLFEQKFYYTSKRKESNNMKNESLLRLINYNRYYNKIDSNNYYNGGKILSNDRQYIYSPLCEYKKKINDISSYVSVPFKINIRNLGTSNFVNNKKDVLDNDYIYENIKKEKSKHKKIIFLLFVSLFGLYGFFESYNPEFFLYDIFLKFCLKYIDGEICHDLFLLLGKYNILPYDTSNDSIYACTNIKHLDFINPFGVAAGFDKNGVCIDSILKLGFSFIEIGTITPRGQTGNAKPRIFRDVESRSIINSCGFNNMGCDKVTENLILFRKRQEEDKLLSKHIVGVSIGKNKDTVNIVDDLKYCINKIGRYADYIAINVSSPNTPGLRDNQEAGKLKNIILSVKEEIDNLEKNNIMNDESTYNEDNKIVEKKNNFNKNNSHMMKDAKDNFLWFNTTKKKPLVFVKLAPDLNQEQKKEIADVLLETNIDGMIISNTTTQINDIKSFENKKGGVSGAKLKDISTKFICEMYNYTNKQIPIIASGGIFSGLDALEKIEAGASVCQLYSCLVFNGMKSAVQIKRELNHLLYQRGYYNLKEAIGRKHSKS

[5] = P. aeruginosa biofilm formation inhibitors, primary screen, strain PAO1, LB-PBS medium, absorbance 600 nm (AID 1176); also: test concentration not given here; details: P. aeruginosa PAO1 growth/biofilm, A600, 12 h; higher = more signal
[6] = S. cerevisiae RM11-1a growth modifiers, primary screen, strain RM11-1a, OD600, basal, 24 h (AID 1177); details: OD600, 24 h, higher = more signal, called active from +8 up or from −8 down;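 also: cultures grown under basal conditions with no added stressor; test concentration not given here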
[7] = E. coli acrAB mutant growth effects, primary screen, E. coli filamentation inducers, strain DRC39, OD650, 24 h (AID 1178); details: higher = more signal, called active from +8 up or from −8 down;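 also: growth measured as culture turbidity by optical density at 650 nm; test concentration not given here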
[8] = E. coli acrAB mutant growth effects, primary screen, E. coli filamentation inducers, strain DRC39, OD650, 48 h (AID 1179);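 also: screen aims at cell division blockers that make cells filament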; details: E. coli DRC39 delta-acrAB growth, higher = more signal, called active from +8 up or from −8 down
[9] = RPMI8226 myeloma cell viability, profiling panel, resazurin fluorescence, basal, 24 h, PK04 Diversity Set (AID 1180); details: higher = more signal;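 also: RPMI8826 multiple myeloma cell line at 5000 cells per well; test concentration not given here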
[10] = target: E3 ubiquitin-protein ligase XIAP (Homo sapiens) (UniProt P98170); assay: XIAP binders, primary screen, biophysical, small-molecule microarray, fluorescence 635 nm (AID 1181); details: small-molecule microarray binding, higher = more signal;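 also: score merges 667 nm emission and signal to noise over triplicate slides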
Sequence of E3 ubiquitin-protein ligase XIAP (Homo sapiens) (P98170 whole entry, looked up): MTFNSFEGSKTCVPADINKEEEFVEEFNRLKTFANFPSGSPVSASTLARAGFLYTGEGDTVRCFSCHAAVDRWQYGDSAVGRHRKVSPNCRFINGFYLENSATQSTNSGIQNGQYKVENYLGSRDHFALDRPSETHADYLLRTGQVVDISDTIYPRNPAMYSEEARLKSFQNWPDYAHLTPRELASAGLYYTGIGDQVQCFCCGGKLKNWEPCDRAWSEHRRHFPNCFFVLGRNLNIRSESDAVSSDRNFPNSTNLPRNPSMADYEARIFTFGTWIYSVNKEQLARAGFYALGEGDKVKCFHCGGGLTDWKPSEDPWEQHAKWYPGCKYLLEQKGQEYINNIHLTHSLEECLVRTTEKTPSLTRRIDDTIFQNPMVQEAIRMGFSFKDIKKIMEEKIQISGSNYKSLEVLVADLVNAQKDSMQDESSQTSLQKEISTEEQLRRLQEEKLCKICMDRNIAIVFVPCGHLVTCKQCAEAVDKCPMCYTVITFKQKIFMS

Row | Structure (SMILES) | z-score [1] | z-score [2] | z-score [3] | composite z-score [4] | z-score [5] | z-score [6] | z-score [7] | z-score [8] | z-score [9] | composite z-score [10]
1 | CN(C)CCCNC(=O)[C@@]1(c2ccc([N+](=O)[O-])cc2)CC(=O)N(CC23CC4CC(CC(C4)C2)C3)[C@@H]1c1ccc(CO)cc1 | -6.19 | -16.2 (active) | -8.92 (active) | 0.687 (inactive) | 0.472 (inactive) | -8.93 (active) | 0.325 (inactive) | -2.4 (inactive) | -6.48 | 0.0896
2 | [N-]=[N+]=NCc1ccccc1[C@H]1OC(c2ccc(OCCCO)cc2)=N[C@@]1(CCS(=O)(=O)c1ccccc1)C(N)=O | 0.437 | -0.258 (inactive) | 0.284 (inactive) | -0.136 (inactive) | 0.274 (inactive) | -0.296 (inactive) | 0.0575 (inactive) | -0.702 (inactive) | -0.134 | 0.182
3 | [N-]=[N+]=NCc1ccccc1C[C@@]1(C(=O)N2CCCCC2)N=C(c2ccc(OCCCO)cc2)O[C@@H]1c1ccccc1N=[N+]=[N-] | 0.226 | 0.146 (inactive) | -0.964 (inactive) | 0.42 (inactive) | 0.509 (inactive) | 1.41 (inactive) | 0.878 (inactive) | -0.0021 (inactive) | -0.892 | 0.0694
4 | [N-]=[N+]=Nc1ccccc1C[C@@]1(C(=O)O)N=C(c2ccc(OCCCO)cc2)O[C@@H]1c1ccccc1 | 1.06 | -2.01 (inactive) | -0.161 (inactive) | 0.624 (inactive) | 0.342 (inactive) | -0.583 (inactive) | -0.26 (inactive) | -0.523 (inactive) | 0.229 | 0.427
5 | Cc1ccc(S[C@]2(C(=O)NCC(F)(F)F)CC(=O)N(Cc3ccccc3)[C@@H]2c2ccc(CO)cc2)cc1 | -0.991 | -0.185 (inactive) | 0.546 (inactive) | -0.309 (inactive) | -0.131 (inactive) | -0.629 (inactive) | 0.163 (inactive) | -0.0965 (inactive) | 0.342 | 0.4
6 | C=CCN1Cc2ccccc2C[C@@]2(N=C(c3ccc(OCCCO)cc3)O[C@H]2c2ccccc2)C1=O | 0.211 | -5.82 (inactive) | -3.09 (inactive) | -0.13 (inactive) | 0.535 (inactive) | 0.0893 (inactive) | -0.137 (inactive) | 0.468 (inactive) | -4.81 | -0.031
7 | O=C1NC(=O)C2C1C=CC(C(O)c1cc(C(F)(F)F)cc(C(F)(F)F)c1)N2Nc1ccc(Cl)cc1Cl (stereo not given) | -1.71 | -4.29 (inactive) | -1.99 (inactive) | -0.195 (inactive) | 1.43 (inactive) | 1.1 (inactive) | -1.14 (inactive) | -1.13 (inactive) | -2.37 | 0.214
8 | CCOC(=O)C1=C[C@@H](c2ccccc2)N(S(=O)(=O)c2ccc(C)cc2)[C@H]1c1cccc(Cl)c1 | -0.663 | 1.7 (inactive) | -0.848 (inactive) | -0.184 (inactive) | -0.169 (inactive) | 2.1 (inactive) | -0.823 (inactive) | -0.777 (inactive) | -1.64 | -0.221
9 | [N-]=[N+]=NCc1ccccc1C[C@@]1(C(=O)NCCN2CCOCC2)N=C(c2ccc(OCCCO)cc2)O[C@@H]1c1ccccc1N=[N+]=[N-] | -0.61 | -1.22 (inactive) | -0.37 (inactive) | 0.699 (inactive) | 0.124 (inactive) | -0.304 (inactive) | 0.647 (inactive) | -0.456 (inactive) | -0.0843 | 0.318
10 | Cc1ccc(S[C@]2(C(=O)NC(C)C)CC(=O)N(C3Cc4ccccc4C3)[C@@H]2c2ccc(CO)cc2I)cc1 | -0.703 | -3.55 (inactive) | -3.17 (inactive) | -2.86 (inactive) | 0.379 (inactive) | -0.639 (inactive) | 0.525 (inactive) | 0.969 (inactive) | -2.08 | -0.0795
11 | CCOc1cc(C(O)C2C=CC3C(=O)N(C)C(=O)C3N2N2CCCCC2)ccc1O (stereo not given) | -1.1 | 1.62 (inactive) | -0.791 (inactive) | 0.66 (inactive) | 0.614 (inactive) | 2.07 (inactive) | -0.637 (inactive) | -0.8 (inactive) | -0.698 | 0.179
12 | C=CCNC(=O)[C@H]1[C@@H]2C(=O)O[C@@H](c3ccccc3)[C@@H](c3ccccc3)N2[C@@H](c2ccccc2OCCO)[C@]12C(=O)N(C(=O)OCCOC)c1ccc(C#CC3=CCCCC3)cc12 | -1.22 | 1.22 (inactive) | -5.62 (inactive) | 1.09 (inactive) | 1.37 (inactive) | 2.81 (inactive) | -0.29 (inactive) | 0.286 (inactive) | -4.42 | 0.106
13 | O=C(CCCCCCC(=O)Nc1ccccc1)N/N=C/c1ccccc1 | 0.327 | 0.141 (inactive) | 0.532 (inactive) | -0.543 (inactive) | 0.437 (inactive) | 0.678 (inactive) | 0.83 (inactive) | 0.159 (inactive) | 0.718 | 0.248
14 | [N-]=[N+]=Nc1ccccc1C[C@]1(C(=O)NCc2ccccc2)N=C(c2ccc(OCCCO)cc2)O[C@H]1c1ccccc1 | -0.328 | 1.41 (inactive) | -1.73 (inactive) | 1.18 (inactive) | 0.811 (inactive) | 3.08 (inactive) | 0.515 (inactive) | -0.0745 (inactive) | -1.84 | 0.0378
15 | CCOC(=O)C[C@H]1[C@H](OC(=O)c2ccccc2-c2ccccc2)[C@@H](NC(=O)c2ccc3ccccc3n2)c2cc(OCCCO)ccc2N1C(=O)c1ccc2ccccc2n1 | 0.922 | -1.08 (inactive) | 0.833 (inactive) | -0.431 (inactive) | 0.719 (inactive) | -0.344 (inactive) | 1.33 (inactive) | 1.21 (inactive) | -0.19 | -0.162
16 | CCCC=C(CCC)[C@@H](NP(=O)(c1ccccc1)c1ccccc1)c1ccc(C(F)(F)F)cc1 | 1.02 | 0.534 (inactive) | 0.839 (inactive) | 0.0197 (inactive) | -0.511 (inactive) | -0.359 (inactive) | 0.3 (inactive) | -0.93 (inactive) | 0.495 | 0.328
17 | C=C(C(=O)CC[C@H](OC(=O)c1cccnc1)c1cccc(OCCO)c1)C(C)C | 0.0418 | 1.06 (inactive) | -1.16 (inactive) | 0.612 (inactive) | -0.116 (inactive) | 2.01 (inactive) | 0.675 (inactive) | 0.297 (inactive) | -1.36 | -0.0117
18 | O=C(O)[C@H](Cc1ccccc1)n1cc(-c2ccccn2)nn1 | 0.535 | -0.65 (inactive) | 0.365 (inactive) | -0.435 (inactive) | -0.476 (inactive) | 0.911 (inactive) | -0.256 (inactive) | 0.23 (inactive) | 0.373 | 0.122
19 | COC(=O)[C@@]1(Cc2ccccc2)[C@H]2c3cc(C(=O)N4CCCC4)n(C[C@H](O)CO)c3C[C@H]2CN1C(=O)c1ccccc1 | -0.476 | 1.08 (inactive) | -0.688 (inactive) | 0.355 (inactive) | 0.0818 (inactive) | 0.267 (inactive) | -0.685 (inactive) | -0.299 (inactive) | -0.746 | -0.099
20 | C=CCN1C(=O)[C@@]2(O[C@@H](CCn3cc([C@H](O)c4ccccc4)nn3)[C@H]([Si](C)(C)c3ccc(OC)cc3)[C@H]2C)c2ccccc21 | -0.986 | 0.117 (inactive) | -1.83 (inactive) | -0.198 (inactive) | 0.626 (inactive) | 0.93 (inactive) | -0.599 (inactive) | -0.857 (inactive) | -1.97 | 0.144
21 | COc1ccc([Si](C)(C)[C@@H]2[C@@H](CCn3cc([C@H](O)c4ccccc4)nn3)O[C@]3(C(=O)N(Cc4ccc(N5CCOC5=O)cc4)c4ccccc43)[C@H]2C)cc1 | 0.977 | 0.146 (inactive) | -0.806 (inactive) | 0.181 (inactive) | 0.483 (inactive) | 1.54 (inactive) | 0.323 (inactive) | -0.0694 (inactive) | -0.12 | 0.049
22 | O=C1NC(=O)C2C1C=CC(C(O)c1ccc3c(c1)OCO3)N2Nc1ccccn1 (stereo not given) | -0.861 | -0.117 (inactive) | -0.854 (inactive) | 0.315 (inactive) | 1.89 (inactive) | -0.86 (inactive) | 0.812 (inactive) | 1.3 (inactive) | -0.431 | 0.0185
